Bioassay records from PubChem BioAssay.
GPR151 activ: activators of human GPR151, primary screen, cell-based, PathHunter beta-arrestin, luminescence; G-protein coupled receptor 151 (Homo sapiens), Q8TDV0; PathHunter beta-arrestin GPR151 cells; activation, % at 11.2 µM; 650,000 tested, 1% active; AID 1508602, 2020; in the data active = activation above about 4.9%
MITF inh: MITF inhibitors, primary screen, biochemical, AlphaScreen, human | Microphthalmia-associated transcription factor (Homo sapiens), O75030 | AlphaScreen MITF homodimerization, bead proximity signal | inhibition, % at 2.6 µM | 650,000 tested, 0.91% active | AID 1259374, 2018; in the data active = inhibition above about 50%
Target sequence (O75030 whole entry, looked up): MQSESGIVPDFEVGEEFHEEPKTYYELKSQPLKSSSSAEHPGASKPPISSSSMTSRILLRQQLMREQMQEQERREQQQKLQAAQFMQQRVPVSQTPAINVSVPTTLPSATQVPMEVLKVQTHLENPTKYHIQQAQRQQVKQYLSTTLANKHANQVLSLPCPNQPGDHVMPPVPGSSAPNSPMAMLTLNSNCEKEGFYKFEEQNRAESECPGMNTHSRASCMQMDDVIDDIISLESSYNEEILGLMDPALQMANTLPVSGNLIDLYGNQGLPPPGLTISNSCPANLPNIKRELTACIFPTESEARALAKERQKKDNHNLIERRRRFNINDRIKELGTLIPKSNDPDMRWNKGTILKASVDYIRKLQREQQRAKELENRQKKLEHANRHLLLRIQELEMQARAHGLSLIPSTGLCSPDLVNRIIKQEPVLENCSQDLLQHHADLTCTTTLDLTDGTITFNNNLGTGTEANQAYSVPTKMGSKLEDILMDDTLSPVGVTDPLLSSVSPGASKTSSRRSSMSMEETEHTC
FBW7 activator: FBW7 E3 ligase activators, primary screen, biochemical, AlphaScreen, human. F-box/WD repeat-containing protein 7 (Homo sapiens), Q969H0. normalized activity (activation), % at 26.1 µM. AlphaScreen FBW7–phospho-cyclin E peptide binding, activator screen. 650,000 tested, 0.13% active; in the data active = normalized activity above about 1.9%;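 also: purified mutant Fbw7 with reduced substrate affinity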
TEAD-YAP inh: TEAD-YAP interaction inhibition, primary screen, TEAD-YAP interaction inhibitor project, luminescence, HEK-TIYL cells | TEAD-Gal4/YAP UAS-luciferase luminescence | inhibition, % at 9.12 µM | 640,000 tested, 1.4% active | AID 1259422, 2018; in the data active = inhibition above about 32%
MITF inh conf: MITF inhibitors, retest of hits, confirmation, biochemical, AlphaScreen, triplicate. shares compounds with MITF inh. AlphaScreen MITF homodimerization, biotin/His-MITF beads. inhibition, % at 2.6 µM. 4,700 tested, 16% active;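 active = inhibition above a cutoff derived from the DMSO control wells, cut at about 28% in these data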;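 also: inhibitors lower the bead chemiluminescence by keeping MITF from dimerizing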
AlphaScreen DR: AlphaScreen optical interference compounds, dose response, counter-screen, biochemical, HTS. shares compounds with MITF inh. AlphaScreen optical interference counterscreen, cell-free. IC50, µM. 480 tested, 6% active. AID 1259373, 2018; call rule not given here
AS interf ctr: AlphaScreen optical interference compounds, counter-screen for MITF inhibitor project, biochemical, triplicate | shares compounds with MITF inh | LysRS AlphaScreen counterscreen, signal interference | inhibition, % at 2.6 µM | 4,700 tested, 7.6% active | AID 1259376, 2018;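 active = inhibition above a cutoff derived from the DMSO control wells, cut at about 30% in these data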
Numbers stand for hits; . = inactive; / = not tested or not shown; ! = not confirmed by another sample. This is a sample that favours compounds with a hit; in the whole collection about 3.5% have one here.

SMILES | GPR151 activ | MITF inh | FBW7 activator | TEAD-YAP inh | MITF inh conf | AS interf ctr | others
Fc1ccccc1CN1CCN(Cc2cccc(Oc3ccccc3)c2)CC1 | . | 71.8 | . | . | . | .
CS(=O)(=O)N1CCN(Cc2ccncc2)CC1 | . | 78.5 | . | . | . | .
O=C(NCCCn1ccnc1)NC(C(F)(F)F)C(F)(F)F | . | . | . | . | / | /
CN(CCOc1ccccc1)CC(=O)Nc1ccc(C(F)(F)F)cc1 | . | 66.1 | . | . | . | .
CCOC(=O)CNc1c(-c2ccc(O)cc2)nc2cnccn12 | . | . | . | . | / | /
O=C(CC1CCCC1)Nc1cccc(N2CCC(NCC3CCOCC3)CC2)c1 | . | . | . | . | / | /
COc1cc(CN2CCN(Cc3ccccc3Br)CC2)c([N+](=O)[O-])cc1OC | . | 71 | . | . | . | .
CCOc1cc(-c2ccc(I)o2)cc(=O)c2c(C)oc(C)c12 | . | 58.3 | . | . | 37.5 | .
CSc1nc(N)nc(SCC(=O)c2ccccc2)c1C#N | . | . | . | . | / | /
CCOC(=O)c1ccc(N=Cc2cc(OC)c(OC)c(OC)c2)cc1 | . | . | . | . | / | /
CCOc1cc(CN2CCN(Cc3ccccc3[N+](=O)[O-])CC2)ccc1OC | . | 71 | . | . | . | .
Cc1cccc(CSc2nnc(CNC(=O)c3ccccc3)o2)c1 | . | . | . | . | / | /
CCc1ccc2oc(-c3cccc(NC(=O)c4cc5ccccc5o4)c3)nc2c1 | . | . | . | . | / | /
O=C(c1cccc(F)c1)N1CCN(Cc2ccccc2Cl)CC1 | . | 57 | . | . | . | .
N#CC1=C(N)Oc2cc(N)ccc2C1c1cccnc1 (stereo unspecified) | . | . | . | . | / | /
CS(=O)(=O)N1CCN(C2CCCCC2)CC1 | . | 58 | . | . | . | .
COc1ccc(CN2CCN(C3CCC(c4ccccc4)CC3)CC2)c(OC)c1OC (stereo unspecified) | . | 53 | . | . | . | .
OC(COc1ccc2oc3ccccc3c2c1)CN1CCN(c2ccccn2)CC1 (stereo unspecified) | . | . | . | . | / | /
CC(C)CCNC(=O)c1cc(=O)[nH]c2ccc(Br)cc12 | . | . | . | . | / | /
O=C1NC(=O)N(c2cccc(Br)c2)C(=O)/C1=C/c1cccc(O)c1 | . | . | . | . | / | /
Cc1ccccc1CN1CCN(Cc2ccco2)CC1 | . | 72 | . | . | . | .
CC(C)CC(=O)N1CCN(c2ccc(-c3ccccn3)nn2)CC1 | . | 125.4 | . | . | 114.1 | 100.6
CCc1cc2c(SCC(=O)Nc3ccc(Br)cc3)ncnc2s1 | . | . | . | . | / | /
CC(=O)c1cn(CC(=O)Nc2ccccc2)c2ccccc12 | . | . | . | . | / | /
O=[N+]([O-])c1ccc(Cl)c(S(=O)(=O)N2CCN(Cc3ccccc3)CC2)c1 | . | . | . | . | / | /
SMILES | GPR151 activ | MITF inh | FBW7 activator | TEAD-YAP inh | MITF inh conf | AS interf ctr | others
CC1=C(c2ccc(C)cc2)S(=O)(=O)N=C1N1CCN(Cc2ccc3c(c2)OCO3)CC1 | . | . | . | . | / | /
O=C(Cn1cc2c(n1)CCCC2)N1CCN(c2ccccc2)CC1 | . | 61 | . | . | . | .
O=[N+]([O-])c1ccc(N2CCc3ccccc3C2)c([N+](=O)[O-])c1 | . | . | . | . | / | /
CCCOc1ccc(C(CC(=O)O)NC(=O)c2ccc(F)cc2)cc1 (stereo unspecified) | . | . | . | . | / | /
c1ccc(CC2(c3ccccc3)CCNC2)cc1 (stereo unspecified) | . | 56 | . | . | . | .
COc1ccc(OC)c(C2CC(=O)c3c([nH]c(C(=O)OCCSC)c3C)C2)c1 (stereo unspecified) | . | . | . | . | / | /
CCOC(=O)c1ccc(S(=O)(=O)Nc2c(C(=O)OCC)oc3ccccc23)cc1 | . | . | . | . | / | /
CCN(CC)C(=O)CCN1Cc2cc(Cl)ccc2OC(C)C1 (stereo unspecified) | . | . | . | . | / | /
COc1cccc(CN(CCN(C)C)Cc2ccccc2)c1OC | . | 52 | . | . | . | .
COC(=O)c1c(C)oc2ccc(NS(=O)(=O)c3ccc(C(C)(C)C)cc3)cc12 | . | . | . | . | / | /
Cc1ccc(C(=O)NCc2cccnc2)c(NCc2cccnc2)n1 | . | . | . | . | / | /
Cc1cc(C2C(C#N)=C(N)N(c3ccc(F)cc3)C3=C2C(=O)CCC3)c(C)s1 (stereo unspecified) | . | . | . | . | / | /
CCOC(=O)CSc1ccc(C(=O)OCC)cc1[N+](=O)[O-] | . | . | . | . | / | /
CCc1ccc(CN2CCN(Cc3cc(OC)c(O)c(OC)c3)CC2)cc1 | . | 65.8 | . | . | 50.7 | . | AlphaScreen DR=.
COCCn1c(=S)[nH]c2cc(C(=O)NCc3ccc(C)cc3)ccc2c1=O | . | 62 | . | . | . | .
COc1ccc(-c2nnc3ccc(SCc4ccc(F)cc4)nn23)cc1OC | . | . | . | . | / | /
CCCC(=O)NC(c1ccc(O)c(OCC)c1)c1cc([N+](=O)[O-])c2cccnc2c1O (stereo unspecified) | . | . | . | . | / | /
O=C(c1ccccc1)N1CCN(Cc2cccc(Oc3ccccc3)c2)CC1 | . | . | . | . | / | /
CCOc1ccc2nc(N=C(NC(=O)CC)NC(=O)CC)nc(C)c2c1 | . | 110.0 | . | . | . | .
COc1ccccc1COCC(O)CNCc1ccncc1 (stereo unspecified) | . | 70 | . | . | . | .
C=CCc1ccc(OCCOCCN2CCN(CC)CC2)c(OC)c1 | . | 65.3 | . | . | . | .
COc1cccc(CN2CCN(Cc3ccccn3)CC2)c1 | . | 51.4 | . | . | . | .
COc1ccc(CN2CCN(Cc3ccccc3Br)CC2)c(OC)c1OC | . | 81 | . | . | . | .
Cc1nc(NCCCn2ccnc2)c2ccccc2n1 | . | . | . | . | / | /
O=C(COC(=O)c1ccc([N+](=O)[O-])o1)Nc1ccc2c(c1)OC(F)(F)O2 | . | 82 | . | . | . | .
CN(CCc1ccccn1)C(=O)c1ccc(F)cc1 | . | 77.2 | . | . | . | .
CN(c1ccc(C(F)(F)F)cn1)C1CCCCC1 | . | 60 | . | . | . | .
COc1ccc(S(=O)(=O)N(C)CC(=O)Nc2ccc(C(N)=O)cc2)cc1Cl | . | . | . | . | / | /
